Among all 48,000 compounds or so, about 13,000 (27%) showed an effect of 50% or more. The list shows a part of the results.

The test system of the assay is Wolbachia pipientis. The assay is described as follows: Anti-Wolbachia Cell-Based Screen. It is filed as functional. As to conditions: 5 µM. On the set-up: scale not given: in the data most compounds retested in dose-response had high values.
Take `CC(C)Cc1noc(CN2CCC(NC(=O)c3cccs3)CC2)n1`: the “Percent Effect” value is listed as 5.621%.
Take `Cn1ccc(C(=O)N2CCC(Cc3cnc4[nH]ccc4c3)C2)n1` (configuration not stated): the “Percent Effect” value came out at 135.4%.
The same measure for `CCc1cc(N[C@H](C(N)=O)C(C)C)n2nc(C)c(C)c2n1`: -4.879%.
The figure for `Cc1cc(C[C@@H]2COC[C@H]2NCc2ccccc2C(F)(F)F)on1.O=C(O)CC(O)(CC(=O)O)C(=O)O` is -4.697%; for `CCn1ccnc1CN1CCCN(C(=O)c2cccc(C#N)c2)CC1` it is -3.279%; for `COc1ccc2[nH]cc(C(=O)N3CC[C@H](CO)[C@@H](O)C3)c(=O)c2c1` it is 6.79%.
The figure for `CNC(=O)c1coc(-c2csc(C)n2)c1` is 7.776%; for `Cc1cc2n(n1)CC(CNC1CCN(C(=O)C3CC3)CC1)CN2` (configuration not stated) it is 1.236%; for `Cc1nnc(NC(=O)N2CCCCC2CCO)s1` (configuration not stated) it is -9.567%.
For `COc1c(C2CCCN2C(=O)c2nccnc2N)c(C)nn1C` (configuration not stated), the “Percent Effect” value stood at 108.6%.
The figure for `c1ccc(-c2nnc3ccc(N4CCC5(CCOC5)C4)nn23)cc1` (configuration not stated) is -13.9%; for `CN(CC(C)(C)C)c1ccc(C(=O)NCCCc2ccccn2)cn1` it is -1.973%; for `CN(C(=O)CC1=CCCCC1)C1CCCN(C2Cc3ccccc3C2)C1` (configuration not stated) it is -26.45%.
The figure for `CC(=O)NCCC(=O)NCCCOc1c(C)cccc1C` is 1.2%.
The same measure for `CCCn1ncc(C(=O)NCc2n[nH]c3c2CCCCC3)c1C`: -11.8%; for `CN(C)CC1(O)CCN(C(=O)Cc2ccc3ccccc3c2)C1` (configuration not stated): 131.3%.
Take `CCS(=O)(=O)N1C[C@@H]2CN(Cc3ccco3)CCO[C@@H]2C1.O=C(O)C(F)(F)F`: the “Percent Effect” value was -13.85%.
The figure for `Cc1nc(CN(C)C2CCN(CCCc3ccccc3)C2)no1` (configuration not stated) is 119.3%; for `CC(=O)Nc1ccc(OCc2noc(C(=O)N3CCCCC3)n2)cc1` it is 122.5%; for `CCC1CN(C(=O)c2cnc(-c3cnn(C)c3)s2)CCO1` (configuration not stated) it is -21.53%.
The figure for `Cn1cccc1C(=O)N1CCCN(CCCc2ccccc2)CC1` is 5.768%; for `O=C(NCCNCC1CNc2ccnn2C1)c1ccc(F)cc1` (configuration not stated) it is -19.45%; for `CS(=O)(=O)NC1CCN(Cc2ccc(OCc3ccccn3)cc2)CC1` it is -10.21%.
As to `O=C(CCn1cnnn1)N1CCCC(CO)(CCc2ccccc2)C1` (configuration not stated), the “Percent Effect” value stood at -14.03%.
The figure for `CC1c2ncc(Cn3cncn3)n2CCN1CC1CCOCC1.O=C(O)C(F)(F)F` (configuration not stated) is 55.37%.
The same measure for `Cc1ccc(CN2CC[C@H]3C[C@H](C(=O)N4CCCO4)O[C@@H]3C2)o1.O=C(O)C(F)(F)F`: -11.63%; for `O=C(C[C@@H]1COC[C@H]2CN(C3CCCC3)C[C@@H]12)N1CCCCO1.O=C(O)C(F)(F)F`: 2.72%; for `O=C(NCCN1CCCCCC1=O)c1ccn(-c2ccc(F)cc2)n1`: 0.8221%.
The figure for `CC1(C)CN(CC(F)(F)F)CCN1CC(=O)NC1CC1` is -2.584%.
As to `N[C@H]1CN(C(=O)c2ccc(Cl)cc2F)C[C@@H]1C1CC1`, the “Percent Effect” value is given as -16.98%.
The figure for `O=C(CCOc1cccc(F)c1)N1CCCC1Cn1cccn1` (configuration not stated) is 124.8%; for `COCC1CN(Cc2ccc(F)cc2)Cc2nnn(CC3CC3)c21.O=C(O)C(F)(F)F` (configuration not stated) it is -1.939%; for `CN(C)C(=O)N1CCc2c(nnn2C)C1COCC1CC1` (configuration not stated) it is -5.702%.
On to `COc1ccc(C(=O)NC2CC2)c(OC2CCN(CC3CC3)CC2)c1`, for which the “Percent Effect” value is 4.837%.
The same measure for `O=C(NCCN1CCCCC1=O)C1CCC(=O)N(C2CCCC2)C1` (configuration not stated): -13.2%; for `CC(Cc1cn(CCc2n[nH]c(=O)[nH]2)nn1)c1ccccc1` (configuration not stated): 124.9%; for `O=C(NC1CC1)N1CCc2ccc(=O)n(CCN3CCCC3)c2CC1.O=C(O)C(F)(F)F`: -8.445%.
Consider `CCOCC1CN(C(=O)CC2=CCCCC2)Cc2nnn(C)c21` (configuration not stated), for which the “Percent Effect” value is given as 41.96%.
The same measure for `Cc1ccc(C(N)c2cccs2)cc1` (configuration not stated): 13.29%.
Regarding `CCC(C)(C)NC(=O)CN(Cc1cccc(O)c1)C1CCC(O)CC1` (configuration not stated), the “Percent Effect” value is on record as -0.7077%.
The same measure for `Cc1nc(N(C)C)nc(N2CCC3(CC2)CNC(=O)O3)c1C`: 97.26%.
With `COCCN1C(=O)[C@H]2CC[C@@H]1CN(C(=O)Cc1ccc(O)c(Cl)c1)C2`, the “Percent Effect” value amounted to 12.68%.
The same measure for `Cc1nccc([C@@H]2C[C@@H]3CCN(S(=O)(=O)C4CC4)C[C@H]3O2)n1`: 103.3%; for `CCCc1cc(C(=O)N[C@@H](CO)[C@@H](O)c2ccccc2)n(C)n1`: 130.2%; for `CCS(=O)(=O)N1CCc2ccc(=O)n(CC3CC3)c2CC1`: -6.425%.
The figure for `CN(C)S(=O)(=O)N1CCC(Oc2cnccn2)CC1` is 2.095%; for `O=C(CCO)N[C@H]1CN(CC2CCC2)C[C@@H]1c1ccccc1` it is 4.649%; for `O=C([C@H]1C[C@H]2OCC[C@H]2N(C(=O)c2ccnnc2)C1)N1CCCCO1` it is -6.312%.
For the compound `CSCCC(NC(=O)c1nc(SC)ncc1Cl)C(=O)O` (configuration not stated), the “Percent Effect” value came to 130.6%.
The same measure for `Cc1cccc(NCc2ncc(C(C)(C)C)o2)c1`: -14.59%; for `Cc1cccc2c(CCNC(=O)NCC[S+](C)[O-])c[nH]c12` (configuration not stated): -10.94%; for `Cn1ccnc1CN1CCN2C[C@H](OCc3ccccc3)C[C@H]2C1.O=C(O)C(F)(F)F.O=C(O)C(F)(F)F`: -3.164%.
The figure for `C[C@@H]1CN(Cc2ccc(C(F)(F)F)cc2F)CC[C@]1(C)O` is -2.035%.
The figure for `Cc1ccc(C(=O)NCCS(=O)(=O)Cc2ccccc2)c(=O)[nH]1` is -6.765%; for `CC(=O)N1CCc2nc(-c3ccccc3)nc(NC(C)C)c2CC1` it is 96.01%; for `C1CC(CN2CCO[C@H]3[C@H](OCC4CC4)CC[C@@H]32)CCO1.O=C(O)C(F)(F)F` it is -2.542%.
On to `Cn1nnc2c1CCN(Cc1ccncc1)C2COCc1ccccc1.O=C(O)C(F)(F)F.O=C(O)C(F)(F)F` (configuration not stated), for which the “Percent Effect” value is 7.235%.
The figure for `O=C(O)C(F)(F)F.O=C1N(CC2CC2)CCC12CCN(CC1CC1)CC2` is 11.64%; for `COCCC(=O)N1CCC2(CCN(Cc3ccc(C)cc3)CC2)C1.O=C(O)C(F)(F)F` it is -24.32%.
As to `O=C(C1CCCN1c1ncnc2ccsc12)N1CCSCC1` (configuration not stated), the “Percent Effect” value was -9.281%.
The figure for `CSCC1CCN(c2nc(N)ncc2C)CC1` is -31.92%; for `CN(C)S(=O)(=O)NCc1cccnc1Oc1ccc(F)cc1F` it is 1.253%; for `O=c1nc(SCc2ccncc2)c2c(n1CCO)CCCC2` it is -12.21%.
The figure for `COc1cc(N(C)Cc2cccc(-n3cccn3)c2)nc(N)n1` is -41.52%; for `CC(C)CN1CCN(C(=O)c2cc(=O)c3ccccc3[nH]2)CC1` it is -0.8051%.
The figure for `CCN1CCN(c2ccc(F)cc2C(C)NCc2ccccn2)CC1` (configuration not stated) is 9.781%.
Turning to `O=C1CN(C(=O)c2cc(Cl)ccc2F)c2ccncc2N1`, the “Percent Effect” value is recorded as -25.93%.
The same measure for `CC(C)CN1CC(O)CN(S(=O)(=O)c2ccc(F)cc2)CC1=O` (configuration not stated): 103.6%; for `CCN(Cc1ccc2c(c1)OCO2)C(=O)NCc1nc(C)cs1`: -7.212%.
The same measure for `CCOCCCNC(=O)c1cc(C)nc(N2CCCC2)n1`: 24.14%; for `O=C(c1cc(-n2cccn2)ccc1Cl)N1CCC(N2CCCC2=O)CC1`: 95.9%; for `CCCN(CC(F)(F)F)C(=O)c1cc(F)cc2[nH]cnc12`: -1.946%.
The same measure for `CNc1cccc(C2CCCN(C(=O)c3coc(C)n3)C2)n1` (configuration not stated): 115.1%; for `CC(C)(C)c1cc(C(=O)N2CCOC(c3cnccn3)C2)[nH]n1` (configuration not stated): 139%.
Regarding `CCOC(C)c1nc(CN2CCN(CC(F)F)CC2)cs1` (configuration not stated), the “Percent Effect” value is -28.37%.
The same measure for `O=C(NCCCc1ccc(O)cc1)C1(O)Cc2ccccc2C1`: -1.893%.
The same measure for `COc1c(F)cc(CN2CCC3(CC2)C(C(=O)O)CC(=O)N3C)cc1Cl` (configuration not stated): 5.354%; for `Cc1ccc(N2CC[C@H](OCC3CC3)[C@@H]2Cc2cnn(C)c2)nn1`: 1.399%.
The figure for `Cc1cc(NC(=O)N2CCN(C)CC2C)n(CCC#N)n1` (configuration not stated) is -16.44%.
As for `COc1ccc(CN2Cc3cn(C)nc3C(COCC3CC3)C2)cc1` (configuration not stated), the “Percent Effect” value is recorded as 10.23%.
The same measure for `COc1ccc2c(c1)OCC(CNC(=O)c1ccncc1)C2` (configuration not stated): 2.151%; for `OC1(CNc2cc(C(F)(F)F)nc3ccccc23)CCOCC1`: 28.2%.
The same measure for `CC(=O)c1cccc(OCCCC(=O)N(C)Cc2cnc(C)s2)c1`: -4.275%; for `CC(c1ccccc1)n1c(SCC(=O)O)nnc1-c1ccccc1Cl` (configuration not stated): 9.035%.
Turning to `COc1ccc(-c2nc(CN3CCN(CCO)CC3)co2)cc1`, the “Percent Effect” value was 6.071%.
The same measure for `Cc1ccc(C(O)CN2CCN(Cc3nccn3C)CC2)cc1C` (configuration not stated): 121.6%; for `COCC(=O)NC1CC2(CCN(CCN(C)C)CC2)c2ccccc21` (configuration not stated): 87.88%.
`Cn1ccc2c(-c3nccc(N)n3)ccnc21`: the “Percent Effect” value is -30.17%.
Consider `CCc1noc(CC)c1CC(=O)N1CCN(C(=O)C2CCCC2)CC1`, for which the “Percent Effect” value was -21.61%.
The figure for `Cc1ccc(NC(=O)c2ccc(=O)n(CC(=O)Nc3nccs3)n2)cc1` is 101.8%; for `CCOc1ccc(C(=O)N2CCCCC2Cn2nc(C)cc2C)cn1` (configuration not stated) it is 118.2%.
In the case of `Fc1ccccc1-c1cccc(C2CCCN(C3CCOCC3)C2)n1` (configuration not stated), the “Percent Effect” value is given as 71.52%.
The figure for `O=C(O)c1cncc(Cc2ccc(F)cc2)c1` is 214.7%; for `Cc1noc(C)c1C(=O)N1C[C@@H]2CCCO[C@@H]2[C@H](N(C)C)C1` it is 3.092%.
The figure for `CC(=O)N1CC2(CCN(C(=O)c3ccoc3)C2)C1` is -7.067%; for `Cc1cccc(I)c1C(=O)NCc1ncc[nH]1` it is -11.65%; for `CCn1cc(S(=O)(=O)NCC(OC)c2cccc(Cl)c2)cn1` (configuration not stated) it is -3.186%.
The figure for `CSCC(=O)N[C@H]1CN(Cc2c(C)noc2C)C[C@@H]1C(C)C` is -1.777%; for `CC(C)n1ccc2c(NC(=O)c3n[nH]c4c3CCC4)cccc21` it is 99.33%; for `Cc1cc(C)cc(CN2CCN(C(=O)C3CCC3)[C@@H]3CS(=O)(=O)C[C@@H]32)c1` it is 5.878%.
`CCS(=O)(=O)c1ccccc1N1CCC(NC(=O)NC2CCCC2)CC1`: the “Percent Effect” value is recorded as -4.776%.
Regarding `Cc1nc(C)n(CC2CCCN(Cc3ncc(C(C)(C)C)o3)C2)n1` (configuration not stated), the “Percent Effect” value stood at 87.18%.

For the origin of these results see ChEMBL document CHEMBL3988442, “University of Dundee, Small-Polar-MMV Screening Library” (2021).
